Results on 19 compounds are retold here after the antibiotic and cytotoxicity screens of Wong et al. (2023).

The structures appear in SMILES notation. Among all 39,000 compounds or so, about 3,300 (8.5%) were called active. The sample holds actives, similar compounds and a random draw of the others, so the mix is not that of the screen.

For this assay, the system named is HepG2. The experiment in a line: cytotoxicity call (relative viability < 0.9). Conditions: 10 µM.
`C[C@@H]1CN([C@H](C)CO)C(=O)c2cc(N(C)C)ccc2O[C@@H](C)CCCCO[C@@H]1CN(C)S(C)(=O)=O`: the cytotoxicity call is “inactive”.

Turning to `C[C@H](CO)N1C[C@H](C)[C@H](CN(C)C(=O)Nc2ccc(N3CCCCC3)cc2)OCc2cnnn2CCCC1=O`, the cytotoxicity call was “inactive”.

As to `C[C@H](CO)N1C[C@H](C)[C@@H](CN(C)C(=O)c2cccc(F)c2)Oc2cc(-c3ccncc3)ccc2S1(=O)=O`, the cytotoxicity call was “inactive”.

In the case of `Cc1noc(C)c1S(=O)(=O)Nc1ccc2c(c1)C(=O)N([C@H](C)CO)C[C@H](C)[C@@H](CN(C)S(=O)(=O)c1cn(C)cn1)OCCCC[C@H](C)O2`, the cytotoxicity call was “inactive”.

Regarding `C[C@@H]1CCCCO[C@H](CN(C)CC2CCCCC2)[C@@H](C)CN([C@H](C)CO)C(=O)c2cc(NC(=O)NC3CCCCC3)ccc2O1`, the cytotoxicity call was “inactive”.

For `C[C@@H]1CN([C@H](C)CO)C(=O)Cc2cc(NC(=O)CCC(F)(F)F)ccc2O[C@@H]1CN(C)S(=O)(=O)c1ccccc1`, the cytotoxicity call was “inactive”.

In the case of `CCCCC1C(=O)N(c2ccccc2)N(c2ccc(O)cc2)C1=O` (centres undefined), the cytotoxicity call was “active”.

Take `C[C@@H]1CCCCO[C@@H](CN(C)Cc2ccc3c(c2)OCO3)[C@@H](C)CN([C@@H](C)CO)C(=O)c2cc(NS(=O)(=O)c3ccc(Cl)cc3)ccc2O1`: the cytotoxicity call is “active”.

Consider `CC(C)NC(=O)Nc1ccc2c(c1)C(=O)N([C@H](C)CO)C[C@H](C)[C@H](CN(C)Cc1ccc(C(=O)Nc3ccccc3N)cc1)OCCCC[C@@H](C)O2`, for which the cytotoxicity call was “inactive”.

Turning to `O=C(/C=C/c1cc2c(cc1Br)OCCO2)c1c(-c2ccccc2)c2cc(Cl)ccc2[nH]c1=O`, the cytotoxicity call was “active”.

Consider `O=C(O)CN1CCOC1=O`, for which the cytotoxicity call is “inactive”.

In the case of `C[C@H]1CN([C@@H](C)CO)C(=O)c2cc(NS(=O)(=O)c3ccc(Cl)cc3)ccc2O[C@@H]1CN(C)Cc1ccc(C(F)(F)F)cc1`, the cytotoxicity call was “inactive”.

On to `O=C(O)c1ccc(OC[C@@H](O)CO[C@H](COc2ccc(C(=O)O)cc2)Cn2c3ccccc3c3ccccc32)cc1`, for which the cytotoxicity call was “inactive”.

As to `C[C@@H]1CN([C@H](C)CO)C(=O)c2cc(NS(=O)(=O)c3ccccc3)ccc2O[C@@H](C)CCCCO[C@@H]1CN(C)C(=O)NC1CCCCC1`, the cytotoxicity call was “inactive”.

`Cc1noc(C)c1S(=O)(=O)Nc1ccc2c(c1)C(=O)N([C@H](C)CO)C[C@@H](C)[C@H](CN(C)S(=O)(=O)c1ccccc1)O2`: the cytotoxicity call was “inactive”.

With `Cc1noc(C)c1NC(=O)N(C)C[C@H]1OCCCC[C@@H](C)Oc2ccc(NC(=O)CCC(F)(F)F)cc2C(=O)N([C@H](C)CO)C[C@H]1C`, the cytotoxicity call was “inactive”.

As to `C[C@@H]1CN([C@@H](C)CO)C(=O)c2cc(NC(=O)Nc3ccc(C(F)(F)F)cc3)ccc2O[C@H]1CN(C)S(=O)(=O)c1ccc(F)cc1`, the cytotoxicity call is “inactive”.

With `COc1ccc2c3c(n(c2c1)C)[C@H](CO)N(C[C@]13CN(C1)S(=O)(=O)C)C(=O)CN(C)C`, the cytotoxicity call was “inactive”.

Regarding `CCC(C)C(=O)OC1CC(O)C=C2C=CC(C)C(CCC(O)CC(O)CC(=O)[O-])C21.[Na+]` (centres undefined), the cytotoxicity call is “inactive”.
